# Laboratory results reported in PubChem BioAssay AID1845 (The Scripps Research Institute Molecular Screening Center, 2009).
# Among all 290,000 compounds or so, about 490 (0.17%) were called active. Cut-off read from the data, not from the text of the source: active = inhibition above about 37%; inactive = the rest. What follows is part of a selection rich in actives, with near analogues and random picks from the rest.
# Experiment: DNA intercalator displacement agents – biochemical, FID fluorescence, artefact control for HCV NS3 helicase inhibitor project, primary screen (AID 1845);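 note: 0% = vehicle and 100% = reference compound; higher means more ethidium bromide displaced from hairpin DNA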
# Conditions: DNA fluorescent intercalator displacement, at 7.9 µM, active compounds read high
row,SMILES,inhibition
1,O=C(NCC(=O)N1CCN(c2ccccc2O)CC1)c1ccc2ccccc2c1,-38.7% (inactive)
2,CN1CCN(CCCNC(=O)c2ccc(/C=C3\Oc4ccccc4N(Cc4ccc(Cl)cc4)C3=O)cc2)CC1,40.6% (active)
3,CCC(C)(C)NC(=O)C(c1cccc(OC)c1OC)N(CC(C)C)C(=O)CCC(=O)Nc1cc(C)on1 (stereo not given),-44.5% (inactive)
4,Cc1cccc(-c2nc(CS(=O)CC(=O)NC(C)CCc3ccccc3)c(C)o2)c1 (stereo not given),-57.2% (inactive)
5,CCCNC(=O)c1cnc(-c2ccccc2)nc1-c1ccccc1,-20.5% (inactive)
6,Oc1c(Cl)cc(Cl)c(Cl)c1Cc1c(O)c(Cl)cc(Cl)c1Cl,42.8% (active)
7,CC(=O)NC(CC(=O)Nc1nc(-c2ccccc2)c(C(C)=O)s1)c1ccccc1 (stereo not given),-16.9% (inactive)
8,CN1CCN(NC(=O)Nc2ccc(Br)cc2)CC1,-5.13% (inactive)
9,CCCNC(=O)N1CCC(c2ccc3c(c2)OCO3)CC1,-7.97% (inactive)
10,Cc1c2cnn(CC(=O)NCc3ccccn3)c(=O)c2c(C)n1Cc1ccc(Cl)cc1,-39% (inactive)
11,Cc1ccc(C2CC(c3cccc(NS(C)(=O)=O)c3)=NN2S(C)(=O)=O)cc1 (stereo not given),-20.2% (inactive)
12,CCN(CC)c1ccc(NC(=O)CN2CCN(c3ccccn3)CC2)cc1,-17.6% (inactive)
13,COc1ccc(CC(=O)NC2CCSc3ccccc32)cc1OC (stereo not given),-19.9% (inactive)
14,CN(C)c1cccc(C(=O)N2CCC(n3nccc3NC(=O)C3CCOC3)CC2)c1 (stereo not given),-16.7% (inactive)
15,CCN(CC)CCNC(=O)c1sc2ncn(CC(=O)Nc3ccc(C)c(Cl)c3)c(=O)c2c1C,37% (active)
16,Cc1ccc(Nc2c3c(nc4ccccc24)CCC3)cc1,6.54% (inactive)
17,COc1ccc(NC(=O)CCS(=O)(=O)c2cc3c(cc2Cl)NC(=O)CO3)cc1OC,-5.06% (inactive)
18,CC(CN1CCCCC1)c1ccccc1 (stereo not given),4.77% (inactive)
19,COc1ccc(CCNC(=O)CN2C(=O)CCSc3ccccc32)c(OC)c1,-32% (inactive)
20,CCN(CC)CCCNC(=O)Cn1cnc2sc(C)c(S(=O)(=O)N3CCN(c4ncccn4)CC3)c2c1=O,26.1% (inactive)
21,Cc1ccccc1C(=O)N1CCN(c2ccc(NC(=O)c3cccs3)cc2)CC1,-49.5% (inactive)
22,CCn1c(=O)c(C(=O)NCc2ccc3c(c2)OCO3)c(O)c2ccccc21,-4.83% (inactive)
23,O=C(N/N=C/c1cccc(Br)c1)c1ccc(N2CCCC2=O)cc1,-27.4% (inactive)
24,CN(C)CCCn1c(SCc2ccc(Cl)cc2)nnc1-c1ccncc1,3.61% (inactive)
25,CC(=O)Nc1ccc(Nc2c3ccccc3nc3ccccc23)cc1,70.8% (active)

row,SMILES,inhibition
1,O=C(Nc1ccc(C(=O)N2CCCCC2)cc1)c1cccc([N+](=O)[O-])c1,-20.2% (inactive)
2,OC(CN=c1sc2ccccc2n1CC(O)COc1ccccc1)COc1ccccc1 (stereo not given),-11.1% (inactive)
3,N#C/C(=C\c1ccc(-c2cccc([N+](=O)[O-])c2)o1)C(=O)NCCN1CCOCC1,6.61% (inactive)
4,CCc1cc(=O)oc2c(C)c(OCC(=O)N3CC[C@@]4(O)CCCC[C@H]4C3)ccc12,-29.5% (inactive)
5,COc1ccc(NC(=O)NNC(=O)COc2cc(C)c(Cl)c(C)c2)c(OC)c1,-28% (inactive)
6,O=C(NCCN1CCOCC1)c1cc(-c2cccs2)nc2ccccc12,3.9% (inactive)
7,O=C(O)CCCN1C(=O)C2C3c4ccccc4C(c4ccccc43)[C@@H]2C1=O (stereo not given in full),-12.3% (inactive)
8,O=C(CCN1CCc2ccccc2C(O)(c2ccccc2)C1)c1ccc2c(c1)OCCO2 (stereo not given),13.1% (inactive)
9,Cc1ccc(C(=O)N/C(=C\c2cn(S(=O)(=O)N(C)C)c3ccccc23)C(=O)N2CCCC2)cc1,-52.8% (inactive)
10,OCCN1CCN(c2nnc(-c3ccccc3)c3ccccc23)CC1,-5.67% (inactive)
11,Cc1cc(C)c2nc(SCCC#N)nc(C)c2c1,-17% (inactive)
12,Cc1ccoc1C(=O)Nc1cccc(Oc2ccccc2)c1,-5.38% (inactive)
13,COc1ccc(C(=O)COC(=O)Cn2cnc3c2c(=O)n(C)c(=O)n3C)c(OC)c1,-23% (inactive)
14,CCc1ccc(C(CNc2nc(C(F)(F)F)nc3ccccc23)N(C)C)cc1 (stereo not given),39.5% (active)
15,COc1ccc(CNC(=O)C(c2ccc(O)cc2)N(Cc2ccco2)C(=O)c2snc(C(N)=O)c2N)cc1 (stereo not given),-26.1% (inactive)
16,CCOC(=O)c1c(NC(=S)NC(=O)c2ccco2)sc2c1CCCC2,0.98% (inactive)
17,OCCNc1nc(Nc2ccc(Cl)c(Cl)c2)nc2ccccc12,40.6% (active)
18,CCc1c(C)c2ccc(OC3CCCCC3=O)cc2oc1=O (stereo not given),-19.1% (inactive)
19,CCN(C(=O)CN1C(=O)/C(=C/c2ccc(F)cc2)SC1=S)C1CCS(=O)(=O)C1 (stereo not given),-43.9% (inactive)
20,CC(C)c1nc2cc(C(=O)NC(C)c3cnn(C)c3)ccc2o1 (stereo not given),-13.1% (inactive)
21,CCCc1cc(=O)oc2c(C)c(OCC(=O)Nc3ccccn3)ccc12,-23.4% (inactive)
22,O=C(CNC(=O)OCc1ccccc1)NC1CCCCNC1=O (stereo not given),0.17% (inactive)
23,COc1ccccc1NC(=O)CCC(=O)OC(C)C(=O)c1ccccc1 (stereo not given),-17.2% (inactive)
24,C#CCOCCOCCOCCNc1nc(N2CCN(C(=O)[C@H](C(C)C)n3cc(CCO)nn3)CC2)nc(N2CCN(C(=O)[C@H](C(C)C)n3cc(CCO)nn3)CC2)n1,-49.9% (inactive)
25,CC(=O)Nc1ccc(NC(=O)COc2ncnc3ccccc23)cc1,-0.17% (inactive)
